Screening data from PubChem BioAssay.
aDG glyco up: alpha-DG glycosylation activation; AID 624168; Pro5-aDG cells, alpha-DG glycosylation AlphaScreen (IIH6); 0% Pro5, 100% B10-LARGE cell signal; 360,000 compounds, 0.22% hits; activation, % at 10 µM;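 active = activation of at least 8% versus controls, or a plate z-score of at least 8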;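 note: Pro5 are CHO cells carrying HIG-tagged alpha-DG that lacks glycosylation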
FAS-TE inh: inhibitors of human fatty acid synthase thioesterase domain | 360,000 compounds, 0.67% hits | AID 602261 | inhibition, % at 15 µM | recombinant FAS-TE, OMFH fluorogenic substrate, fluorescence endpoint;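 active = compounds whose normalised, plate-corrected inhibition of enzyme fluorescence in the single-dose primary screen is 50% or more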;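 note: 0% = DMSO with enzyme and 100% = substrate without enzyme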
Target sequence (P49327 whole entry, looked up, the tested form may be a part): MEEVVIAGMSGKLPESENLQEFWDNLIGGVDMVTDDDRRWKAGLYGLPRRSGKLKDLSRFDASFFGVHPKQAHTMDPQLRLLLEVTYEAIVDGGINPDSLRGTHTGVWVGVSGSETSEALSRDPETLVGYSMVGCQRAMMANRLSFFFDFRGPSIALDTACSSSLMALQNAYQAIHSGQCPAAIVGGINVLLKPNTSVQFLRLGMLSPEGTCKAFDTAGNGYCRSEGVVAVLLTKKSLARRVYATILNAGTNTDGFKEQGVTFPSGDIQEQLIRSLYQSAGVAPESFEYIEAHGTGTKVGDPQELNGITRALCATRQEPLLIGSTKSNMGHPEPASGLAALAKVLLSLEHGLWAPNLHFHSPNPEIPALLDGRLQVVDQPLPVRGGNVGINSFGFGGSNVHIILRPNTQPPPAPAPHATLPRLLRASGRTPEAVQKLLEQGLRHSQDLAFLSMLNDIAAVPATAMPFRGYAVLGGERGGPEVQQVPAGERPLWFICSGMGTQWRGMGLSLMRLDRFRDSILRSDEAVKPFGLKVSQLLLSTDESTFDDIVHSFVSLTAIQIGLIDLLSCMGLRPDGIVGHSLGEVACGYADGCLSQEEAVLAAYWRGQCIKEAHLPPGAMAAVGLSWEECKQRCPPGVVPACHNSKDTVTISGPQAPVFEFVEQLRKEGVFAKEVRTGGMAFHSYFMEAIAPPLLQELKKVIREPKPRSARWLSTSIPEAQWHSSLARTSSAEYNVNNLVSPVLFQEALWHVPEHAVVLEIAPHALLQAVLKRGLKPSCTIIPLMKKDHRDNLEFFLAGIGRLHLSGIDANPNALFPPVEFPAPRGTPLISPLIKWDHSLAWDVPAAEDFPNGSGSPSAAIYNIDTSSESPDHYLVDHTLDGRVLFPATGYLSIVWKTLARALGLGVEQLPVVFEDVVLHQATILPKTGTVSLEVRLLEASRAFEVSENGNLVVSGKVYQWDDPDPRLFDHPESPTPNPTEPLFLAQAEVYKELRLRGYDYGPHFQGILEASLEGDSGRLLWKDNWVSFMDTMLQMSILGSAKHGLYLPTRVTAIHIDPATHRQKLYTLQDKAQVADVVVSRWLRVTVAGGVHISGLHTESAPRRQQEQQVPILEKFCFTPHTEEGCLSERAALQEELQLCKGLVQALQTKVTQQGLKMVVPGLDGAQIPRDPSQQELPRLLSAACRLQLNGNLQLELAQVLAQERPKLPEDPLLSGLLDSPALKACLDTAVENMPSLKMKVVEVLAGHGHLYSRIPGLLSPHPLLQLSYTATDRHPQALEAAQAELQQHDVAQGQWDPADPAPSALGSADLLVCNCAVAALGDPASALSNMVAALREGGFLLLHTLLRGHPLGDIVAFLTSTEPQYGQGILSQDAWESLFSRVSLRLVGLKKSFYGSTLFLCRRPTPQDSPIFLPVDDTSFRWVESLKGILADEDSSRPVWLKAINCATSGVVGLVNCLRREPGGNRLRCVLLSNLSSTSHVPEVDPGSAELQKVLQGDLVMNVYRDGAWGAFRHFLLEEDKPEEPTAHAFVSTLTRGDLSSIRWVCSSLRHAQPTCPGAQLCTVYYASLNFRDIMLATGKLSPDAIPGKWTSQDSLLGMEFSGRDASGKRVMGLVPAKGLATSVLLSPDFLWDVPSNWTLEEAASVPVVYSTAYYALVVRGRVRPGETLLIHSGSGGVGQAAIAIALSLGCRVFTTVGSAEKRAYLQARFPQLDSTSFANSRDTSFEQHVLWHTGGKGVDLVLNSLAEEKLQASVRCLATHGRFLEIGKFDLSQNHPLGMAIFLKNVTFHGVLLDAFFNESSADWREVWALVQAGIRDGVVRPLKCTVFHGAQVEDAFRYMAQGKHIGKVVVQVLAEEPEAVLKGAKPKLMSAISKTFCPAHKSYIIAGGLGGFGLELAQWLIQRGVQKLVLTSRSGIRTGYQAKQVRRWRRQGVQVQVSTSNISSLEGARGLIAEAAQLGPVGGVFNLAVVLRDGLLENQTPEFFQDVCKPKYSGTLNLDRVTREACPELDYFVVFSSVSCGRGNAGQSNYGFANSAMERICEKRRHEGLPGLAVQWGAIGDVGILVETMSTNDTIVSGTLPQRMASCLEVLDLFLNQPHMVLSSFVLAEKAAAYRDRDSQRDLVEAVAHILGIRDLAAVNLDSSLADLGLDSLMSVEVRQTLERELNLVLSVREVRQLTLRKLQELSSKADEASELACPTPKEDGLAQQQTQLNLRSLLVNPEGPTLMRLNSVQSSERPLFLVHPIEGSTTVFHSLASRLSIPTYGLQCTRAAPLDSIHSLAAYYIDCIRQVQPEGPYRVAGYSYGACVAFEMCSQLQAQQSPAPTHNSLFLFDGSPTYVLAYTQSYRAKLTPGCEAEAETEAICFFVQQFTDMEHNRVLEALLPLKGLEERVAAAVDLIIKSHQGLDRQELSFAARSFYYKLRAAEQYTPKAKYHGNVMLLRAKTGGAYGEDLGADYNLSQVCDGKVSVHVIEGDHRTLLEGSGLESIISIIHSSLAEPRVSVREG
ADAM17 inh: inhibits human ADAM17; recombinant ADAM17, EDANS/DABCYL FRET peptide cleavage; AID 720648; 370,000 compounds, 0.83% hits; inhibition, % at 6.95 µM; P78536;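 active = inhibition above the mean of compounds lying between control limits plus 3 SD, set per campaign, cut at about 8.5% in these data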;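 note: 0% = DMSO-only wells as the low control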
ADAM10 inh: inhibitors of human ADAM10; recombinant ADAM10, EDANS/DABCYL FRET peptide cleavage, 3 h; AID 720582; inhibition, % at 7 µM; 370,000 compounds, 0.62% hits;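 active = inhibition above a per-campaign cutoff equal to the mean of compounds falling between control-based bounds plus 3 SD, cut at about 20% in these data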;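 note: 0% = DMSO wells while the 100% control is not disclosed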
NR3A LBD binder: modulates the human NR3A ligand-binding domain. Tm shift relative to glycine control, % at 25 µM. NR3A LBD differential scanning fluorimetry, Tm shift; 0% = protein alone, 100% = glycine-bound protein. 340,000 compounds, 2.5% hits;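 active = melting temperature shift of at least 10% of the positive control shift, at one fixed dose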
* hit, by the source's call; i = inactive; / = no result shown. Only some compounds are listed: those with a hit (about 4% of all), similar ones and a draw of the others.

SMILES	aDG glyco up	FAS-TE inh	ADAM17 inh	ADAM10 inh	NR3A LBD binder
C=CCn1c(SCC(=O)Nc2ccc(O)cc2)nc2sc(CC)cc2c1=O	0	1	-3	1	33*
O=C(Nc1nc2ccc3ccccc3c2s1)c1ccc(N2CCCCC2)c([N+](=O)[O-])c1	0	6	-4	-7	19*
Cc1ccc(-c2ccc(SCC(=O)Nc3ccc4c(c3)OCCO4)nn2)cc1	0	15	4	9	-6
Nc1[nH]c(C(=O)c2ccc(Br)cc2)c(-c2ccc(Br)cc2)c1C(=O)NCCc1c[nH]c2ccccc12	0	6	0	-5	/
CC(NC(=O)c1ccc(Cn2cc([N+](=O)[O-])cn2)cc1)c1ccccc1 (configuration not stated)	0	-2	3	4	-1
CCOc1ccccc1N1CCN(C(=O)NC(C)c2ccc(F)c(F)c2)CC1 (configuration not stated)	0	5	-3	2	-1
O=[N+]([O-])c1ccc(N/N=C/c2cn(-c3ccccc3)nc2-c2ccccc2)cc1	-1	-3	-5	5	41*
O=C(CN1C(=O)S/C(=C\C=C\c2ccccc2)C1=O)Nc1ccccc1C(=O)O	0	24	0	5	0
O=C(N/N=C/c1cc(Br)cc(Cl)c1O)c1ccc2c(c1)OCO2	0	24	0	-3	11*
O=C(Cc1cccs1)Nc1nc2c(ccc3ccccc32)s1	0	27	-1	6	11*
COc1ccc(/C=N/Nc2nc(Nc3ccccc3)nc(N3CCCC3)n2)cc1	0	-2	4	8	4
CCOC(=O)/C(C(=O)Nc1ccccc1Br)=C1/NC(C)(C)Cc2ccccc21	0	27	-3	-7	13*
Cc1ccc(O)c(C(CC(=O)NC2CCCCC2)c2ccccc2)c1 (configuration not stated)	0	6	0	3	-4
CCCCCC1CC(CC(=O)Nc2nncs2)C(=O)O1 (configuration not stated)	0	4	0	4	1
CCOC(=O)C(=N/O)/C(C)=N/NC(=O)C(=O)Nc1cc(Cl)ccc1Cl	0	0	2	5	0
COc1ccc(NC(=O)c2cc(-c3cc(F)ccc3OC)n[nH]2)c(C)c1	0	7	0	1	/
CCOC(=O)c1ccc(NC(=O)c2nc[nH]c2C(=O)NCCNC(=O)c2[nH]cnc2C(=O)Nc2ccc(C(=O)OCC)cc2)cc1	0	-10	8	5	15*
CCOc1ccc(/C=N/NC(=O)c2ccc(CSc3nc4ccccc4[nH]3)cc2)cc1	1	8	2	2	11*
CCCc1c(C(=O)N/N=C/c2cccs2)nnn1-c1nonc1N	0	2	2	-16	17*
O=C(Nc1cccc(S(=O)(=O)N2CCOCC2)c1)c1cn(-c2ccccc2)nc1-c1ccc(F)cc1	0	41	1	13	22*
COc1ccc(C(=O)Nc2ccc(S(=O)(=O)N3CCCCC3)cc2)cc1	0	14	3	-3	24*
Cc1ccc2nc(-c3ccccc3)c(Cc3ccccc3C(F)(F)F)n2c1	0	10	-5	-16	/
COc1ccc(NC2CCCN(C(=O)CCC3=NNC(=O)CC3)C2)cc1 (configuration not stated)	0	-6	5	-4	-1
Cc1cccc(C2=NN(c3ccc(Br)cc3)[C@@H](C(=O)N3CCOC3=O)[C@@H]2c2ccc(F)cc2)c1	0	74*	-208	i	5
CC(Oc1ccc(F)cc1)C(=O)Nc1cc(C(F)(F)F)ccc1-n1cncn1 (configuration not stated)	0	12	-3	-2	1
SMILES	aDG glyco up	FAS-TE inh	ADAM17 inh	ADAM10 inh	NR3A LBD binder
c1ccc(-c2ccccc2OCc2nnc3n2CCC3)cc1	0	-4	2	2	-1
CCCN(CCC)S(=O)(=O)c1ccc(C(=O)Nc2nc3c(s2)CCc2ccccc2-3)cc1	0	0	0	0	9
CCCc1nc(SCC(=O)N2CCc3ccccc3C2)c2ccccc2n1	1	21	-2	0	13*
COC(=O)c1ccccc1CSc1nsc(/C=C/N(C)C)c1C#N	0	20	/	/	16*
COc1ccc(Cl)cc1NC(=O)c1cc(-c2ccccc2O)n[nH]1	1	-2	0	2	24*
CCOc1cc(C(=O)OCC(=O)c2c[nH]c3ccccc23)ccc1OCC(=O)N1CCOCC1	0	-6	-2	0	8
O=C(O)c1ccccc1Nc1cc(Cl)c2nonc2c1[N+](=O)[O-]	0	29	-4	-7	1
Cc1c(F)cccc1NC(=O)CSCC(=O)Nc1ccccc1	0	-9	3	9	3
CCC(=O)NC(c1cccs1)c1cc([N+](=O)[O-])c2cccnc2c1O (configuration not stated)	0	1	3	15	-8
N#Cc1c(SCC(=O)Nc2ccccc2)nsc1SCC(=O)Nc1ccccc1	0	10	-1	-5	15*
COc1ccc(Nc2cc(Nc3ccccc3)ncn2)cc1	0	-6	1	4	31*
Cc1ccc(Nc2ncnc3sc(C)c(C)c23)cc1	0	10	-4	13	-3
Cc1ccc(SCC(=O)Nc2ccc(-c3nc4ccccc4[nH]3)cc2)cc1	0	-10	-2	-7	35*
COc1ccc(N(C(=O)c2ccco2)C(C(=O)NC2CCCC2)c2ccc(N(C)C)cc2)cc1 (configuration not stated)	0	34	-4	-5	10*
COc1cc(NC(=O)c2ccc(N)nc2)cc(C(=O)Nc2cccc(C(F)(F)F)c2)c1	0	18	8	6	30*
O=C1C(=O)N(Cc2cccc([N+](=O)[O-])c2)c2ccccc21	0	24	-2	-4	-3
CCc1nnc(NC(=O)Nc2ccc(Cl)cc2)s1	0	-3	-2	-3	-1
Cc1nc(N/N=C/c2ccc(O)cc2)c2cnn(-c3ccccc3)c2n1	0	10	-12	-30	12*
O=C(NCC1CCCO1)C(C(=O)c1ccc(F)cc1)n1ccccc1=O (configuration not stated)	0	-6	1	8	-1
N#C/C(=C\c1cn[nH]c1-c1ccc(Cl)cc1)C(=O)NCc1ccccc1	0	-120	3	15	-1
O=C(/C=C/c1ccco1)Nc1ccc2nn(-c3ccccc3)nc2c1	0	18	-14	-46	14*
